Compound activity from PubChem.
NPR1 activator = GC-A (human) enzyme activation | P16066 | AID 1671463 | activation, % at 10 µM | 370,000 tested, 0.14% active | HEK293 GC-A cells, cGMP TR-FRET, EC30 ANP; 0% at EC30 ANP, 100% saturating ANP; in the data active = activation above about 40%
Target sequence (P16066 whole entry, looked up): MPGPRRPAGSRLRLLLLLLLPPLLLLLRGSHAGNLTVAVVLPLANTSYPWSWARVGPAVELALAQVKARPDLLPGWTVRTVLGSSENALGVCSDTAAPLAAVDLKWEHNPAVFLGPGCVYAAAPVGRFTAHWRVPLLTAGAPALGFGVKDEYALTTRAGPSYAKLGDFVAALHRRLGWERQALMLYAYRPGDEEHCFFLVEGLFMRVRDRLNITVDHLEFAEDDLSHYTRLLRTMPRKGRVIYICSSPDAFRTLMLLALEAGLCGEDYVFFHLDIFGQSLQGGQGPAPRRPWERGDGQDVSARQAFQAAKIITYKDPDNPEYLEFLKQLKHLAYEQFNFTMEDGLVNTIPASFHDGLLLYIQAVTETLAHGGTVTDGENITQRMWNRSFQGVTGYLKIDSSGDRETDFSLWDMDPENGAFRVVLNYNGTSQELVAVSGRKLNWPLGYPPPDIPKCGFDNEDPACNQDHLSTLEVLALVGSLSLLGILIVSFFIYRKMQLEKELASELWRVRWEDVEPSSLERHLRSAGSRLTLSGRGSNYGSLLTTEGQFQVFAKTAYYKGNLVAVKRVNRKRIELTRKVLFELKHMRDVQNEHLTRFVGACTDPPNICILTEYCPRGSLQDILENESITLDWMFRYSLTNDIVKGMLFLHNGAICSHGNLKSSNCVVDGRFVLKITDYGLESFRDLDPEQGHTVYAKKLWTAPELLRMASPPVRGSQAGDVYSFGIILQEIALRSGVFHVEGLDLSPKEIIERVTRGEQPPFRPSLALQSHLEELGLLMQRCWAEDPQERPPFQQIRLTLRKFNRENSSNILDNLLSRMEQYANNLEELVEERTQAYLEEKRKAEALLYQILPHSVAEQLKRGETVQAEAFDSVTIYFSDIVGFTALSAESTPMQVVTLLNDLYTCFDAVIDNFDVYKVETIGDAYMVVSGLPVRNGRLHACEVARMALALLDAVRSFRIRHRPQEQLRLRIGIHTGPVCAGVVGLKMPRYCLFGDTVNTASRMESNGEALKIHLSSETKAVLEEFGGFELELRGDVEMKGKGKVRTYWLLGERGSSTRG
NPR2 activator = GC-B (human) receptor activation; P20594; HEK293-GC-B cells, CNP EC30, cGMP TR-FRET; 0% at EC30 CNP, 100% saturating CNP; activation, % at 10 µM; 370,000 tested, 0.11% active; AID 1920062;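 active = activation at 10 µM reaching about 35% in either raw or pattern-adjusted values, limit read from the data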
aDG glyco up = alpha-DG glycosylation activation; Pro5-aDG cells, alpha-DG glycosylation AlphaScreen (IIH6); 0% Pro5, 100% B10-LARGE cell signal; activation, % at 10 µM; 360,000 tested, 0.22% active; AID 624168;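 active = activation of at least 8% versus controls, or a plate z-score of at least 8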;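 note: Pro5 are CHO cells carrying HIG-tagged alpha-DG that lacks glycosylation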
FAS TE block = blocks the thioesterase domain of human fatty acid synthase; P49327; recombinant FAS-TE, OMFH fluorogenic substrate, fluorescence endpoint; inhibition, % at 15 µM; 360,000 tested, 0.67% active;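 active = compounds whose normalised, plate-corrected inhibition of enzyme fluorescence in the single-dose primary screen is 50% or more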;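 note: 0% = DMSO with enzyme and 100% = substrate without enzyme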
FAS-TE inh conf = FAS thioesterase (human) inhibition, confirmation; shares compounds with FAS TE block; recombinant FAS-TE, OMFH fluorogenic substrate, fluorescence; inhibition, % at 15 µM; 2,300 tested, 45% active;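 active = compounds inhibiting the enzyme by at least 50% at 15 µM in any one of the replicates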;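 note: 0% = enzyme with DMSO only and 100% = wells lacking enzyme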
* hit, by the source's call; . = not tested or not shown. A selection: hits, their analogues and other compounds. The true share with any hit is near 1.1%.

SMILES	NPR1 activator	NPR2 activator	aDG glyco up	FAS TE block	FAS-TE inh conf
NC(=O)c1c(N)[nH]c(C(=O)c2ccccc2)c1-c1ccccn1	0	6	.	.	.
Cc1ccc(C(=O)CN(CCCC(N)=O)S(=O)(=O)c2ccc([N+](=O)[O-])cc2)cc1	-2	5	0	68*	52*
Cc1ccccc1S(=O)(=O)N1C[C@H]2[C@H]3C(=O)N(C4CCCCC4)C(=O)[C@H]3CC(=O)[C@H]2[C@@H]1c1ccc(Cl)cc1	1	-2	0	73*	23
CCN(CC)C(=O)CC[C@H]1CC[C@]2(CCCN(C3CCCCC3)C2)O1	0	8	.	.	.
CCCCCCCCN1[C@@H](CC(=O)OC)c2cc(F)ccc2S1(=O)=O	2	1	0	32	.
COc1ccc2cc3cc(C(=O)N4CCCC(C)C4)oc3nc2c1 (stereo not drawn)	7	-2	0	71*	71*
COc1cc(/C=N/NC(=O)c2ccc3ccccc3c2)ccc1Oc1ccc([N+](=O)[O-])cn1	-1	-2	1	52*	12
CN(C)S(=O)(=O)n1cc(/C=C(\NC(=O)c2ccccc2)C(=O)NCCCN2CCOCC2)c2ccccc21	4	-6	0	17	.
O=[N+]([O-])c1cc(-c2csc(NCCc3nc4cc(Cl)c(Cl)cc4n3CCCO)n2)ccc1Cl	-9	-10	0	75*	72*
COc1ccc(S(=O)(=O)c2cnc3ccc(OC)cc3c2N2CCC3(CC2)OCCO3)cc1	-4	0	0	72*	60*
O=C(N=Nc1c(O)[nH]c2ccccc12)c1cccc(S(=O)(=O)N2CCCCC2)c1	-1	6	0	-14	.
COc1ccc(Cl)cc1N/C(N)=N/c1nc(CSc2ccc(C)cc2)cc(=O)[nH]1	0	-3	1	20	.
COc1ccc(C(=O)N/C(=C/c2cccc3ccccc23)C(=O)NCCc2c[nH]c3ccccc23)cc1OC	0	4	0	61*	7
O=C(OCc1ccc(Br)cc1)c1cnc(Cl)c(Cl)c1	15	-4	0	46	.
COc1cccc(NC(=O)CN2C(=O)CSc3ccc(S(=O)(=O)N4CCOCC4)cc32)c1	1	10	0	14	.
O=C(Nn1c(C2CCCCC2)nc2ccccc2c1=O)c1ccc(Cl)c([N+](=O)[O-])c1	2	3	0	57*	60*
COc1ccc(N(C)S(=O)(=O)c2cccc(C(=O)N3CCN(S(=O)(=O)c4ccc(C)cc4)CC3)c2)cc1	0	-1	0	52*	5
Cc1c(NC(=O)C2CCCN(S(=O)(=O)c3ccc(F)cc3)C2)c(=O)n(-c2ccccc2)n1C (stereo not drawn)	5	5	.	.	.
Cc1ccc(C2CC(c3cccs3)=NN2C(=O)CSc2nc(=O)n3cc(C)ccc3n2)cc1 (stereo not drawn)	2	20	0	51*	41
CC(C)C(=O)N[C@H]1[C@H](O)CCC[C@]12C(=O)N(Cc1ccccc1)c1ccccc12	-2	-8	.	.	.
COC(=O)C1CCN(C(=O)COC(=O)c2cc([N+](=O)[O-])ccc2N2CCOCC2)CC1	3	1	0	69*	71*
COc1ccc2c(c1)OC[C@H]1[C@H]2N2C(=O)CN(Cc3ccc(C)cc3)C(=O)[C@@]2(C)[C@H]1c1ccccc1	-2	-1	0	62*	35
Cc1ccc(S(=O)(=O)N(C(=O)c2ccncc2)c2ccc(OC(=O)c3ccncc3)c3ccccc23)c(C)c1	.	.	1	46	.
CCOC(=O)c1sc(N/N=C/c2ccc(N(C)C)cc2)nc1C	-4	-7	0	4	.
CCCC(C)C1c2c(c(C)c(C)oc2=O)Oc2c(C)c(C)oc(=O)c21 (stereo not drawn)	-2	-4	0	59*	56*
SMILES	NPR1 activator	NPR2 activator	aDG glyco up	FAS TE block	FAS-TE inh conf
COc1ccc(S(=O)(=O)NCC(=O)N2CCN(c3ccccn3)CC2)c(OC)c1	-4	7	.	.	.
CCn1c(Cl)c(C=O)s/c1=N\S(=O)(=O)c1ccccc1	7	21	0	76*	33
Nc1cc(-c2ccc(OC(F)(F)F)cc2)nn1-c1ccc(Cl)c(Cl)c1	-4	5	0	58*	25
CCOC(=O)CN(C(=O)COc1nc(-c2ccccc2)cc(C)c1C#N)c1cccc(OC)c1	-2	-4	0	52*	3
COc1ccc(CNS(=O)(=O)/C=C/c2ccc(F)cc2CNC(=O)OC(C)(C)C)cc1	-9	-8	.	.	.
Cc1cc(C)c(C#N)c(SCC(O)COc2ccc(Br)cc2)n1 (stereo not drawn)	4	0	0	63*	18
CCOc1ccc(/C=N/Nc2nc(N3CCCC3)nc(N3CCCC3)n2)cc1OC	7	1	0	0	.
COc1cc(/C=N/Nc2nc(Nc3ccccc3)nc(N3CCOCC3)n2)ccc1OC(=O)c1ccco1	14	6	0	67*	24
C=CCn1c(O)c(N=NC(=S)Nc2ccccc2F)c2cc(S(=O)(=O)N3CCOCC3)ccc21	-5	-7	-1	59*	16
CC1CCc2c(C(=O)Oc3cccc(-n4cnnn4)c3)csc2C1 (stereo not drawn)	-5	-4	0	85*	56*
COC(=O)C1=C(C(=O)OC)[C@]2([C@H]3CCCCN[C@@H](Cc4ccccc4)C(=O)N3Cc3ccccc3)C=C[C@H]1O2	-3	-12	0	75*	11
O=C(c1cccc(S(=O)(=O)N2CCCC2)c1)c1cccc(S(=O)(=O)N2CCCC2)c1	2	3	0	54*	48*
CC(C)(C)C1CCc2sc(-c3nnc(CCl)o3)cc2C1 (stereo not drawn)	6	-5	0	12	.
COc1ccc(C(=O)N/C(=C/c2cccnc2)C(=O)Nc2cccc(C(C)=O)c2)cc1OC	3	-1	0	-2	.
COc1ccc(C2=NN(CN3C(=O)C(=O)c4ccccc43)C(c3cccc([N+](=O)[O-])c3)C2)cc1 (stereo not drawn)	-3	1	0	60*	60*
